The full list was thinned out, with hits kept by preference.
APEX1 inh: APE1 (human) endonuclease inhibition | P27695 | recombinant APE1, TAMRA/BHQ-2 abasic DNA cleavage fluorescence | Potency, µM (titrated, usually from 65.8 µM), hits mostly inhibitors | 350,000 compounds, 0.35% hits; further: nearly all actives have a fitted effect of over 55% in size
Target sequence (P27695 whole entry, looked up): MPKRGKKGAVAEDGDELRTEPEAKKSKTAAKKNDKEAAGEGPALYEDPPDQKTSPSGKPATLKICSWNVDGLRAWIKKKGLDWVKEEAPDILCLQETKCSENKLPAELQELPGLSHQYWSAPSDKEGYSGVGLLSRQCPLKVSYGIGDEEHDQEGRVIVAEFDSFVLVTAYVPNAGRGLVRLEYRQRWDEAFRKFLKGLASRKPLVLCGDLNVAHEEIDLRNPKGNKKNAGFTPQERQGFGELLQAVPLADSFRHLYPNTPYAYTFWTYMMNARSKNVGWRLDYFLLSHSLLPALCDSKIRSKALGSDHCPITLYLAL
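Quantitative HTS: incision of a TAMRA/BHQ-2 double-stranded substrate bearing a tetrahydrofuran abasic site by 0.75 nM APE1 raises fluorescence. Substrate 50 nM final, added after 15 min compound preincubation at room temperature; progress as third-minus-first kinetic read difference.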
BLM inh: Bloom syndrome helicase (human) inhibition; P54132; recombinant BLM DNA unwinding, fluorescence dequenching; Potency, µM (series often up to 56.1 µM), usual class: inhibitors; 350,000 compounds, 0.2% hits; further: nearly all actives have a fitted effect of over 35% in size
L3MBTL1 inh-1: inhibitors of human L3MBTL1; AID 485360; AlphaScreen L3MBTL1–H3K9me1 peptide binding; Potency, µM (top dose mostly 57.1 µM), actives largely listed as inhibitors; 230,000 compounds, 0.66% hits; Q9Y468; further: nearly all actives have a fitted effect of over 60% in size
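First, the protein-peptide complex forms for 30 min at room temperature (L3MBTL1 50 nM, biotinylated H3K9me1 peptide 75 nM). Next, compounds are pin-transferred and incubated 30 min. Finally, AlphaScreen beads are added and read after 30 min.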
GoLoco inh red: blocks human Gai1 binding to RGS12 GoLoco peptide, red readout; 230,000 compounds, 0.44% hits; P63096; Gai1:RGS12 GoLoco peptide FP, rhodamine, 10 min; Potency, µM (highest dose often 61.6 µM), actives largely listed as inhibitors; active means well fitted inhibition curve with a large enough effect, not every such curve was filed as active; inactive means no such curve, though single readings can be large or run the other way; further: nearly all actives have a fitted effect of over 30% in size
JMJD2E inh: JMJD2E (human) inhibition; JMJD2E catalytic domain, FDH-coupled NADH fluorescence (FDH is formaldehyde dehydrogenase); 230,000 compounds, 1.6% hits; Potency, µM (top dose mostly 57.1 µM), usual class: inhibitors; active means well fitted inhibition curve with a large enough effect, not every such curve was filed as active; inconclusive means small, poorly fitted or top-dose-only effect, or another doubt; inactive means no such curve, though single readings can be large or run the other way; further: nearly all actives have a fitted effect of over 50% in size
RECQ1 inh-1: inhibitors of human RECQ1 DNA helicase. P46063. RECQ1 DNA unwinding, red fluorescence kinetic read. Potency, µM (top dose mostly 57.3 µM), actives largely listed as inhibitors. 240,000 compounds, 0.54% hits. AID 2549; further: nearly all actives have a fitted effect of over 30% in size
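50 nM RECQ1T1 preincubated 15 min with compound in Tris pH 8.0 buffer with MgCl2, DTT, Tween-20 and 2.5 ug/ml poly(dI-dC); started with 200 nM TAMRA/BHQ-2 forked duplex and 2 mM ATP. Unwinding read as fluorescence (525/598 nm), two reads 2 h apart.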
RECQ1 inh conf: confirmation of human RECQ1 helicase inhibitors; shares compounds with RECQ1 inh-1; RECQ1 helicase DNA unwinding, fluorescence; Potency, µM (doses to about 229 µM), actives largely listed as inhibitors; 610 compounds, 28% hits; AID 2708; further: nearly all actives have a fitted effect of over 45% in size
RECQ1 ADP FP: ADP displacement flagged in RECQ1 inhibitor counter-screen; shares compounds with RECQ1 inh-1; ADP fluorescence polarization displacement counterscreen; Potency, µM (doses to about 228 µM), usual class: inhibitors; 530 compounds, 27% hits; AID 2711; further: nearly all actives have a fitted effect of over 45% in size
RECQ1 inh-2: RECQ1 helicase inhibition confirmed, round 2; shares compounds with RECQ1 inh-1; recombinant RECQ1 DNA unwinding, red fluorescence; Potency, µM (doses to about 119 µM), most hits filed as inhibitors; 1,100 compounds, 15% hits; further: nearly all actives have a fitted effect of over 50% in size
L3MBTL1 inh-2: validation of human L3MBTL1 methyl-lysine binding inhibitors. AID 540279. 500 compounds, 91% hits. L3MBTL1 methyl-lysine binding inhibition, biochemical qHTS. shares compounds with L3MBTL1 inh-1. Potency, µM, most hits filed as inhibitors; further: nearly all actives have a fitted effect of over 70% in size
L3MBTL1 ctr: AlphaScreen signal inhibition, L3MBTL1 hit counter-screen; shares compounds with L3MBTL1 inh-1; AID 602224; AlphaScreen counterscreen, signal inhibition; 500 tested, under 10 active; Potency, µM (top dose mostly 57.1 µM), usual class: inhibitors
Hits are given with their value; - = inactive; ? = inconclusive; . = not tested or not shown; [ ] = dose if it differs, or a comment. Unless noted, the call rests on the fitted dose curve; in most records, active means well fitted curve in the direction sought with a large enough effect; inconclusive means small, poorly fitted or top-dose-only effect, or another doubt; inactive means no such curve, though single readings can be large; an effect the other way counts as inactive or inconclusive.

SMILES	APEX1 inh	BLM inh	L3MBTL1 inh-1	GoLoco inh red	JMJD2E inh	RECQ1 inh-1	RECQ1 inh-2	others
COC(=O)[C@@]1(Cc2ccc(OC)cc2)[C@@H]2[C@@H](CC(=O)[C@H]2CC(=O)C(=O)N(C)C)CN1C(=O)c1ccccc1	-	-	-	-	-	-	.
COCCCN(C(=O)c1cc2c(s1)CCC2)c1c(N)n(Cc2ccccc2)c(=O)[nH]c1=O	?	?	?	-	-	14µM	?	RECQ1 inh conf=40µM;RECQ1 ADP FP=?
Cc1ccc(CNc2ccc(N3CCN(C)CC3)cc2)cc1	-	.	.	.	.	.	.
O=C(O)c1ccccc1C(=O)Nc1cccc([N+](=O)[O-])c1	-	-	-	-	-	-	.
O=C1C(=O)C(c2ccc(O)cc2O)Oc2cc(O)cc(O)c21 (stereo not drawn)	.	.	.	.	.	.	.	RECQ1 inh conf=?
COc1cc2c(cc1OC)[C@H](C)N(CC1C(=O)O[C@@H]3C[C@@]4(C)CCC[C@H](C)[C@@]45OC5[C@H]13)CC2 (stereo partly drawn)	-	-	.	-	-	-	.
CN(C)c1ccc(CN(CC2CCCO2)C(=O)COc2ccc(Cl)cc2)cc1 (stereo not drawn)	.	-	.	.	.	.	.
COc1cc(/C=C2\CCc3c2nc2ccccc2c3C(=O)O)cc(OC)c1OC	25µM	14µM	4µM	-	?	10µM	?	RECQ1 inh conf=22µM;RECQ1 ADP FP=-;L3MBTL1 inh-2=1.5;L3MBTL1 ctr=-
Cc1ccc(C(=O)Nc2nc(-c3cccnc3)cs2)o1	-	-	-	-	-	?	-	RECQ1 inh conf=-;RECQ1 ADP FP=-
COCCNC(=O)c1onc(CSc2cc(C)cc(C)c2)c1C(=O)O	-	-	-	-	-	-	.	RECQ1 inh conf=-;RECQ1 ADP FP=-
c1coc(-c2nn3c(-c4ccco4)nnc3s2)c1	?	-	-	-	-	?	?
CCc1nnc(NS(=O)(=O)c2ccc(N/C=C\C(=O)c3cccc4ccccc34)cc2)s1	-	-	-	-	?	?	?
COc1ccc(CCN2CC(C(=O)NC3CCCCC3)CC2=O)cc1OC (stereo not drawn)	?	-	.	-	-	40µM	?
COc1ccc(OC)c(N2C(=O)[C@@H]3C(c4ccccc4Cl)=NO[C@@H]3C2=O)c1	?	-	3.5µM	-	-	28µM	?	L3MBTL1 inh-2=3;L3MBTL1 ctr=-
CCCCCc1c2c(cc(O)c1C(=O)O)OC(=O)c1cc(C(=O)CCCC)c(OC)cc1O2	?	-	-	-	-	13µM	?
O=C(O)c1ccc(-c2nc(-c3ccc(Cl)c(Cl)c3)cs2)cc1	-	-	.	-	?	-	.
Cc1ccccc1CS(=O)(=O)c1nnc([C@H](Cc2ccccc2)NC(=O)OC(C)(C)C)o1	?	-	.	-	-	-	.
Cc1ccc2sc(C)[n+](CCCS(=O)(=O)[O-])c2c1	-	-	.	-	-	3.5µM	.	RECQ1 inh conf=-;RECQ1 ADP FP=-
CC(C)n1c(=S)[nH]c2scc(-c3cccs3)c2c1=O	?	-	-	-	-	28µM	?
CCOc1ccc(S(=O)(=O)Nc2nc3ccccc3nc2-n2ccc(=NC(=O)c3ccccc3C)cc2)cc1	-	-	-	-	-	?	-
CC(=O)N1CCC2(CC1)CCN(c1ncccn1)CC2	-	-	.	-	.	-	.
